Screen size: about 5,500 compounds; about 2,000 (36%) were called active. Another 18% or so got no clear call; they are omitted. No stated cut-off is given here; in the data, active means normalized growth mostly below about 0.91 (no sharp cut-off); inconclusive means no clear call, values can overlap the other calls; inactive means mostly above about 0.92. This is one part of the list.
Assay: chemical genetic growth profiling, strain panel (AID 1159580);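 further: tested at 20 µM; growth read once vehicle control cultures reached saturation at 30 °C; 1 = growth at the plate median or of vehicle wells; lower values mean less growth of the strain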
Conditions: S. cerevisiae deletion strains, growth OD
[1] = locus YHR030C, strain SLT2, active compounds read low
[2] = locus YJR075W, strain HOC1, active compounds read low
[3] = locus YPL055C, strain LGE1, active compounds read low
[4] = locus YPL241C, strain CIN2, active compounds read low

Measured: normalized growth

CCCCCCNC(=O)NCCCCCC
active: locus YLR039C, strain RIC1, active compounds read low 0.76 | locus YLR058C, strain SHM2 (second series), active compounds read low 0.933 | locus YLR262C, strain YPT6, active compounds read low 0.723 | locus YMR219W, strain ESC1, active compounds read low 0.924 | locus YNL322C, strain KRE1, active compounds read low 0.914
inactive: locus YAL013W, strain DEP1, active compounds read low 0.958 | locus YBR229C, strain ROT2, active compounds read low 0.931 | locus YDL101C, strain DUN1, active compounds read low 0.983 | locus YDL134C, strain PPH21, active compounds read low 0.925 | locus YDR150W, strain NUM1, active compounds read low 0.931 | locus YEL061C, strain CIN8, active compounds read low 0.939 | locus YGR078C, strain PAC10, active compounds read low 0.933 | [1] 0.858 | locus YHR087W, strain rtc3, active compounds read low 0.955 | locus YJR043C, strain POL32, active compounds read low 0.942 | [2] 0.894 | locus YLR085C, strain ARP6, active compounds read low 0.881 | locus YML094W, strain GIM5, active compounds read low 0.991 | locus YMR263W, strain SAP30, active compounds read low 0.98 | locus YNL153C, strain GIM3, active compounds read low 0.986 | locus YNL298W, strain CLA4 (second series), active compounds read low 0.991 | locus YNR030W, strain Alg12, active compounds read low 0.918 | locus YOL006C, strain TOP1, active compounds read low 0.858 | [3] 0.959 | [4] 0.982 | locus YPR135W, strain CTF4, active compounds read low 0.824

CCCCCCCCCCCCCCCC(=O)NCCO
inactive: locus YAL040C, strain CLN3, active compounds read low 1.02 | locus YCL061C, strain MRC1 (second series), active compounds read low 1.01 | locus YDR363W, strain ESC2, active compounds read low 1.02 | locus YER002W, strain NOP16, active compounds read low 1.01 | [2] 1.01 | locus YMR307W, strain GAS1, active compounds read low 1 | locus YNL197C, strain WHI3, active compounds read low 1.03 | locus YOR083W, strain WHI5 (second series), active compounds read low 1.02 | [3] 1.02 | [4] 0.999
active: locus YNL224C, strain SQS1, active compounds read low 0.823

CC(=O)NCCCS(=O)(=O)O
inactive: locus YAL021C, strain ccr4, active compounds read low 0.994 | locus YAL026C, strain drs2, active compounds read low 1.02 | locus YAL030W, strain snc1, active compounds read low 1.01 | locus YBL061C, strain skt5, active compounds read low 1.01 | locus YBR009C, strain hhf1, active compounds read low 1.02 | locus YBR023C, strain chs3, active compounds read low 1.02 | locus YBR171W, strain sec66, active compounds read low 1.03 | locus YBR231C, strain swc5, active compounds read low 1.02 | locus YBR279W, strain paf1, active compounds read low 1.02 | locus YCL011C, strain gbp2, active compounds read low 1.01 | locus YCL016C, strain dcc1, active compounds read low 1.02 | locus YCL061C, strain MRC1, active compounds read low 1.02 | locus YCL069W, strain vba3, active compounds read low 1.01 | locus YCR088W, strain abp1, active compounds read low 1.01 | locus YDL005C, strain med2, active compounds read low 1.01 | locus YDL040C, strain nat1, active compounds read low 1.02 | locus YDR001C, strain nth1, active compounds read low 1.01 | locus YDR069C, strain doa4, active compounds read low 1.01 | locus YDR137W, strain rgp1, active compounds read low 1.03 | locus YDR159W, strain sac3, active compounds read low 1.01 | locus YDR195W, strain ref2 1.02 | locus YDR297W, strain sur2, active compounds read low 1.01 | locus YDR334W, strain swr1, active compounds read low 1.01 | locus YDR335W, strain msn5, active compounds read low 1.01 | locus YDR392W, strain spt3, active compounds read low 0.984 | locus YEL003W, strain gim4, active compounds read low 1.01 | locus YEL037C, strain rad23, active compounds read low 1.01 | locus YEL061C, strain CIN8 (second series), active compounds read low 1 | locus YER015W, strain faa2, active compounds read low 1.01 | locus YER016W, strain bim1, active compounds read low 1.02 | locus YER111C, strain swi4, active compounds read low 1.02 | locus YER155C, strain BEM2 (second series), active compounds read low 1.04 | locus YFR010W, strain ubp6, active compounds read low 1.01 | locus YGL167C, strain pmr1, active compounds read low 1.01 | locus YGL173C, strain kem1, active compounds read low 1.02 | locus YGL227W, strain vid30, active compounds read low 1.02 | locus YGL240W, strain doc1, active compounds read low 1.02 | locus YGL253W, strain hxk2, active compounds read low 1.01 | locus YHR013C, strain ard1, active compounds read low 1.05 | locus YHR027C, strain rpn1, active compounds read low 1.01 | [1] 1.03 | locus YHR079C, strain IRE1, active compounds read low 1.04 | locus YHR142W, strain chs7, active compounds read low 1.01 | locus YJL092W, strain hpr5, active compounds read low 1.01 | locus YJL095W, strain BCK1 (second series), active compounds read low 1.01 | locus YJL095W, strain BCK1, active compounds read low 1.01 | locus YJL115W, strain asf1, active compounds read low 1.01 | locus YJL129C, strain trk1, active compounds read low 1.01 | locus YJL154C, strain vps35, active compounds read low 1.01 | locus YJL164C, strain tpk1, active compounds read low 1 | locus YJL166W, strain qcr8, active compounds read low 1.02 | locus YJL187C, strain SWE1, active compounds read low 1.01 | locus YJR066W, strain TOR1, active compounds read low 0.989 | locus YKL160W, strain elf1, active compounds read low 1.02 | locus YKR026C, strain gcn3, active compounds read low 0.993 | locus YKR091W, strain srl3, active compounds read low 1.02 | locus YLL001W, strain dnm1, active compounds read low 1.02 | locus YLL026W, active compounds read low 1.02 | locus YLL041C, strain sdh2, active compounds read low 1.01 | locus YLR027C, strain aat2, active compounds read low 1.02 | locus YLR113W, strain HOG1, active compounds read low 0.97 | locus YLR221C, strain rsa3, active compounds read low 1.01 | locus YLR258W, strain gsy2, active compounds read low 1.01 | locus YLR262C, strain YPT6 (second series), active compounds read low 1.02 | locus YLR320W, strain mms22, active compounds read low 1.01 | locus YLR342W, strain FKS1, active compounds read low 1.01 | locus YLR357W, strain rsc2, active compounds read low 1.06 | locus YLR370C, strain arc18, active compounds read low 1.01 | locus YLR384C, strain iki3, active compounds read low 1.02 | locus YML120C, strain ndi1, active compounds read low 1.01 | locus YMR058W, strain fet3, active compounds read low 1.02 | locus YMR125W, strain sto1, active compounds read low 1.03 | locus YMR129W, active compounds read low 1 | locus YMR205C, strain PFK2, active compounds read low 1.03 | locus YMR231W, strain pep5, active compounds read low 1.01 | locus YNL071W, strain lat1, active compounds read low 1.02 | locus YNL183C, strain NPR1, active compounds read low 1 | locus YNL209W, strain ssb2, active compounds read low 1.01 | locus YNL248C, strain rpa49, active compounds read low 1.01 | locus YNL322C, strain KRE1 (second series), active compounds read low 1.01 | locus YNR049C, strain mso1, active compounds read low 1.02 | locus YOR001W, strain rrp6, active compounds read low 1.01 | locus YOR070C, strain gyp1, active compounds read low 1.01 | locus YOR080W, strain dia2, active compounds read low 1.01 | locus YOR083W, strain WHI5, active compounds read low 0.998 | locus YOR106W, strain vam3, active compounds read low 1.01 | locus YOR231W, strain MKK1, active compounds read low 1.02 | locus YOR265W, strain rbl2, active compounds read low 1.01 | locus YOR270C, strain vph1, active compounds read low 1.04 | locus YOR290C, strain snf2, active compounds read low 1.01 | locus YPL051W, strain arl3, active compounds read low 1.01 | locus YPL078C, strain atp4, active compounds read low 1.02 | locus YPL106C, strain sse1, active compounds read low 1.02 | locus YPL240C, strain hsp82, active compounds read low 1.01 | locus YPL256C, strain CLN2, active compounds read low 1.02
